The supplement of paper PMC8728848
Shown is part of a subset that was picked to be rich in the strongest signals.

Columns and labels:
Assay in all cases: glycan array binding signal (z-score within array); higher = stronger binding
Settings in all cases: glycan notation: IUPAC condensed, linker removed
[1] = biological target: Fuc(a1-2)Gal(b1-4)GlcNAc(b1-3)Gal(b1-4)GlcNAc(b1-2)Man(a1-3)[Fuc(a1-2)Gal(b1-4)GlcNAc(b1-3)Gal(b1-4)GlcNAc(b1-2)Man(a1-6)]Man(b1-4)GlcNAc(b1-4)GlcNAc
Method in brief: (§1)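 Arrays were curated from the Consortium for Functional Glycomics database, 3228 in total, and kept only where the protein sequence was available. Binding is expressed as a within-array Z-score. This score was averaged across arrays of the same protein sequence at different concentrations or buffers and across linkers, and negative values can be read as non-binding.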

[2] = biological target: Fuc(a1-2)Gal6S(b1-3)GlcNAc6S
Method in brief: as §1

[3] = biological target: Fuc(a1-2)[Gal(a1-3)]Gal(b1-4)[Fuc(a1-3)]GlcNAc(b1-3)GalNAc
Method in brief: as §1

[4] = biological target: Fuc(a1-2)[Gal(a1-4)]Gal(b1-4)GlcNAc
Method in brief: as §1

[5] = biological target: Fuc(a1-2)[GalNAc(a1-3)]Gal(b1-4)GlcNAc(b1-3)Gal(b1-4)GlcNAc(b1-3)Gal(b1-4)GlcNAc
Method in brief: as §1

[6] = biological target: Gal(a1-3)Gal(b1-3)GlcNAc(b1-6)GalNAc
Method in brief: as §1

Gal(a1-3)Gal(b1-4)GlcNAc = biological target: Gal(a1-3)Gal(b1-4)GlcNAc
Method in brief: as §1

[7] = biological target: Gal(a1-3)Gal(b1-4)GlcNAc(b1-2)Man
Method in brief: as §1

Gal(a1-4)GlcNAc = biological target: Gal(a1-4)GlcNAc
Method in brief: as §1

Gal(a1-6)Glc = biological target: Gal(a1-6)Glc
Method in brief: as §1

Gal(b1-3)Gal = biological target: Gal(b1-3)Gal
Method in brief: as §1

[8] = biological target: Gal(b1-3)GalNAc(a1-3)[Fuc(a1-2)]Gal(b1-4)GlcNAc
Method in brief: as §1

[9] = biological target: Gal(b1-3)GalNAc(b1-4)Gal(b1-4)Glc
Method in brief: as §1

[10] = biological target: Gal(b1-3)GlcNAc(a1-6)Gal(b1-4)GlcNAc
Method in brief: as §1

[11] = biological target: Gal(b1-3)GlcNAc(b1-3)Gal(b1-4)GlcNAc
Method in brief: as §1

[12] = biological target: Gal(b1-3)GlcNAc(b1-3)Gal(b1-4)GlcNAc(b1-6)[Gal(b1-3)GlcNAc(b1-3)]Gal(b1-4)Glc
Method in brief: as §1

[13] = biological target: Gal(b1-4)GlcNAc(b1-2)[Gal(b1-4)GlcNAc(b1-6)]Man(a1-6)[GlcNAc(b1-4)][Gal(b1-4)GlcNAc(b1-2)Man(a1-3)]Man(b1-4)GlcNAc(b1-4)GlcNAc
Method in brief: as §1

[14] = biological target: Gal(b1-4)GlcNAc(b1-3)Gal(b1-4)GlcNAc(b1-2)Man(a1-3)[Gal(b1-4)GlcNAc(b1-3)Gal(b1-4)GlcNAc(b1-2)Man(a1-6)]Man(b1-4)GlcNAc(b1-4)GlcNAc
Method in brief: as §1

[15] = biological target: Gal(b1-4)GlcNAc(b1-3)Gal(b1-4)GlcNAc(b1-3)Gal(b1-4)GlcNAc(b1-3)Gal(b1-4)GlcNAc(b1-3)Gal(b1-4)GlcNAc(b1-2)Man(a1-3)[Gal(b1-4)GlcNAc(b1-3)Gal(b1-4)GlcNAc(b1-3)Gal(b1-4)GlcNAc(b1-3)Gal(b1-4)GlcNAc(b1-3)Gal(b1-4)GlcNAc(b1-2)Man(a1-6)]Man(b1-4)GlcNAc(b1-4)[Fuc(a1-6)]GlcNAc
Method in brief: as §1

[16] = biological target: Gal(b1-4)GlcNAc(b1-3)GalNAc
Method in brief: as §1

[17] = biological target: Gal(b1-4)GlcNAc(b1-3)[GlcNAc(b1-6)]Gal(b1-4)GlcNAc
Method in brief: as §1

Gal4S(b1-4)GlcNAc = biological target: Gal4S(b1-4)GlcNAc
Method in brief: as §1

Gal6S(b1-3)GlcNAc6S = biological target: Gal6S(b1-3)GlcNAc6S
Method in brief: as §1

Gal6S(b1-4)Glc6S = biological target: Gal6S(b1-4)Glc6S
Method in brief: as §1

Gal6S(b1-4)GlcNAc6S = biological target: Gal6S(b1-4)GlcNAc6S
Method in brief: as §1

[18] = biological target: GalNAc(b1-3)Gal(a1-4)Gal(b1-4)GlcNAc(b1-3)Gal(b1-4)Glc
Method in brief: as §1

GalNAc(b1-3)GalNAc = biological target: GalNAc(b1-3)GalNAc
Method in brief: as §1

[19] = biological target: GalNAc(b1-4)GlcNAc(b1-2)Man
Method in brief: as §1

GlcA(b1-6)Gal = biological target: GlcA(b1-6)Gal
Method in brief: as §1

[20] = biological target: GlcNAc(a1-4)Gal(b1-4)GlcNAc(b1-3)Gal(b1-4)GlcNAc
Method in brief: as §1

[21] = biological target: GlcNAc(b1-2)Man(a1-3)[GlcNAc(b1-4)][GlcNAc(b1-2)Man(a1-6)]Man(b1-4)GlcNAc(b1-4)[Fuc(a1-6)]GlcNAc
Method in brief: as §1

[22] = biological target: GlcNAc(b1-2)[GlcNAc(b1-4)]Man(a1-3)[GlcNAc(b1-2)Man(a1-6)]Man(b1-4)GlcNAc(b1-4)GlcNAc
Method in brief: as §1

[23] = biological target: GlcNAc(b1-3)Gal(b1-4)GlcNAc
Method in brief: as §1

[24] = biological target: GlcNAc(b1-3)Gal(b1-4)GlcNAc(b1-2)Man(a1-3)[GlcNAc(b1-3)Gal(b1-4)GlcNAc(b1-2)Man(a1-6)]Man(b1-4)GlcNAc(b1-4)GlcNAc
Method in brief: as §1

[25] = biological target: GlcNAc(b1-3)Gal(b1-4)GlcNAc(b1-3)Gal(b1-4)GlcNAc(b1-3)Gal(b1-4)GlcNAc(b1-2)[GlcNAc(b1-3)Gal(b1-4)GlcNAc(b1-3)Gal(b1-4)GlcNAc(b1-3)Gal(b1-4)GlcNAc(b1-6)]Man(a1-6)[GlcNAc(b1-3)Gal(b1-4)GlcNAc(b1-3)Gal(b1-4)GlcNAc(b1-3)Gal(b1-4)GlcNAc(b1-2)Man(a1-3)]Man(b1-4)GlcNAc(b1-4)[Fuc(a1-6)]GlcNAc
Method in brief: as §1

[26] = biological target: GlcNAc(b1-3)[GlcNAc(b1-4)][GlcNAc(b1-6)]GlcNAc
Method in brief: as §1

Man(a1-6)Man = biological target: Man(a1-6)Man
Method in brief: as §1

[27] = biological target: Neu5Ac(a2-3)Gal(b1-3)[Fuc(a1-4)]GlcNAc(b1-3)Gal(b1-4)[Fuc(a1-3)]GlcNAc
Method in brief: as §1

[28] = biological target: Neu5Ac(a2-3)Gal(b1-4)GlcNAc(b1-2)Man(a1-3)[Neu5Ac(a2-3)Gal(b1-4)GlcNAc(b1-2)Man(a1-6)]Man(b1-4)GlcNAc(b1-4)GlcNAc
Method in brief: as §1

[29] = biological target: Neu5Ac(a2-3)Gal(b1-4)GlcNAc(b1-3)Gal(b1-4)GlcNAc(b1-6)[Gal(b1-3)]GalNAc
Method in brief: as §1

[30] = biological target: Neu5Ac(a2-3)Gal(b1-4)[Fuc(a1-3)]GlcNAc(b1-3)Gal
Method in brief: as §1

[31] = biological target: Neu5Ac(a2-3)Gal(b1-4)[Fuc(a1-3)]GlcNAc(b1-3)Gal(b1-4)[Fuc(a1-3)]GlcNAc(b1-3)Gal(b1-4)[Fuc(a1-3)]GlcNAc
Method in brief: as §1

[32] = biological target: Neu5Ac(a2-6)Gal(b1-4)GlcNAc(b1-2)Man(a1-6)Man(b1-4)GlcNAc(b1-4)GlcNAc
Method in brief: as §1

[33] = biological target: Neu5Ac(a2-6)Gal(b1-4)GlcNAc(b1-3)[Neu5Ac(a2-6)Gal(b1-4)GlcNAc(b1-6)]GalNAc
Method in brief: as §1

[34] = biological target: Neu5Ac(a2-8)Neu5Ac(a2-3)Gal(b1-3)GalNAc(b1-4)[Neu5Ac(a2-8)Neu5Ac(a2-3)]Gal(b1-4)Glc
Method in brief: as §1

B1: Epa22 (Candida glabrata) (protein)
chain: MGSSHHHHHHSSGLVPRGSHMKRALSSQNPFGYPIGCSPQSTNVIPGLTMELYSYPIVSGTPPNCYDASYVDPEYPRTGYLKRKMIGKSTGVTGSLNYKFSVEKACMVKYGNLPAGYNYNEPLTVSNFTMLLYGYFKPQTSGIHTFFVNADDLLYINFGAGNAFDCCKREDSKFKLGEYVAYDIWHVDSSKNKVSLNLEKDVYYPIRMFFNNIGKDSSLDLSFSVNGAVEHITDFSGYLYSVPDQPDACPAPIGYDTTCK
glycan array binding signal (z-score) [1]: -0.382 | glycan array binding signal (z-score) [2]: 5.1 | glycan array binding signal (z-score) [3]: -0.345 | glycan array binding signal (z-score) [4]: 4.5 | glycan array binding signal (z-score) [5]: -0.366 | glycan array binding signal (z-score) [6]: 3.74 | glycan array binding signal (z-score) (Gal(a1-3)Gal(b1-4)GlcNAc): 5.2 | glycan array binding signal (z-score) [7]: 4.75 | glycan array binding signal (z-score) (Gal(a1-4)GlcNAc): 5.91 | glycan array binding signal (z-score) (Gal(a1-6)Glc): 6.63 | glycan array binding signal (z-score) (Gal(b1-3)Gal): 1.3 | glycan array binding signal (z-score) [8]: -0.36 | glycan array binding signal (z-score) [9]: 0.34 | glycan array binding signal (z-score) [10]: 0.491 | glycan array binding signal (z-score) [11]: -0.148 | glycan array binding signal (z-score) [12]: -0.145 | glycan array binding signal (z-score) [13]: -0.288 | glycan array binding signal (z-score) [14]: 0.073 | glycan array binding signal (z-score) [15]: -0.231 | glycan array binding signal (z-score) [16]: -0.023 | glycan array binding signal (z-score) [17]: -0.387 | glycan array binding signal (z-score) (Gal4S(b1-4)GlcNAc): -0.182 | glycan array binding signal (z-score) (Gal6S(b1-3)GlcNAc6S): 5.95 | glycan array binding signal (z-score) (Gal6S(b1-4)Glc6S): 4.93 | glycan array binding signal (z-score) (Gal6S(b1-4)GlcNAc6S): 4.56 | glycan array binding signal (z-score) [18]: -0.336 | glycan array binding signal (z-score) (GalNAc(b1-3)GalNAc): -0.424 | glycan array binding signal (z-score) [19]: -0.393 | glycan array binding signal (z-score) (GlcA(b1-6)Gal): 5.98 | glycan array binding signal (z-score) [20]: -0.413 | glycan array binding signal (z-score) [21]: -0.35 | glycan array binding signal (z-score) [22]: -0.368 | glycan array binding signal (z-score) [23]: -0.312 | glycan array binding signal (z-score) [24]: -0.39 | glycan array binding signal (z-score) [25]: -0.37 | glycan array binding signal (z-score) [26]: -0.383 | glycan array binding signal (z-score) (Man(a1-6)Man): -0.371 | glycan array binding signal (z-score) [27]: -0.409 | glycan array binding signal (z-score) [28]: -0.356 | glycan array binding signal (z-score) [29]: -0.248 | glycan array binding signal (z-score) [30]: -0.385 | glycan array binding signal (z-score) [31]: -0.375 | glycan array binding signal (z-score) [32]: -0.426 | glycan array binding signal (z-score) [33]: -0.246 | glycan array binding signal (z-score) [34]: -0.003
